Source: PubChem BioAssay AID1159580 (chemical genetic matrix, 2015)
Several values for one entry are separate records, joined by “and”; a condition that tells them apart may be missing. Identical values can stand only once. Hit rate of the full screen: of about 5,500 compounds, about 2,000 (36%) were called active. Inconclusive results (about 18%) are left out. Rule as the data show it: active = normalized growth mostly below about 0.91 (no sharp cut-off); inconclusive = no clear call, values can overlap the other calls; inactive = mostly above about 0.92. The list shows a part of the results.

Assay: chemical genetic growth profiling, strain panel (AID 1159580);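 also: tested at 20 µM; growth read once vehicle control cultures reached saturation at 30 °C; 1 = growth at the plate median or of vehicle wells; lower values mean less growth of the strain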
Details: S. cerevisiae deletion strains, growth OD

Measured: normalized growth

CCCCOc1ccc(C(=O)CCN2CCCCC2)cc1
inactive: locus YAL030W, strain snc1, stronger effect = lower value 0.977 | locus YBL061C, strain skt5, stronger effect = lower value 0.968 | locus YBR021W, strain FUR4, stronger effect = lower value 0.918 | locus YBR023C, strain chs3, stronger effect = lower value 0.95 | locus YBR171W, strain sec66, stronger effect = lower value 0.981 | locus YBR229C, strain ROT2, stronger effect = lower value 1 | locus YCL011C, strain gbp2, stronger effect = lower value 0.966 | locus YCL016C, strain dcc1, stronger effect = lower value 0.927 | locus YCR088W, strain abp1, stronger effect = lower value 0.94 | locus YDL005C, strain med2, stronger effect = lower value 0.994 | locus YDL040C, strain nat1, stronger effect = lower value 0.989 | locus YDL101C, strain DUN1, stronger effect = lower value 0.907 | locus YDL185W, strain tfp1, stronger effect = lower value 0.961 | locus YDR001C, strain nth1, stronger effect = lower value 0.992 | locus YDR101C, strain arx1, stronger effect = lower value 0.951 | locus YDR159W, strain sac3, stronger effect = lower value 0.913 | locus YDR297W, strain sur2, stronger effect = lower value 0.952 | locus YER015W, strain faa2, stronger effect = lower value 0.967 | locus YER111C, strain swi4, stronger effect = lower value 0.979 | locus YGL078C, strain dbp3, stronger effect = lower value 0.928 | locus YGL167C, strain pmr1, stronger effect = lower value 0.986 | locus YGL227W, strain vid30, stronger effect = lower value 0.997 | locus YHR079C, strain IRE1, stronger effect = lower value 1.04 | locus YIL125W, strain kgd1, stronger effect = lower value 0.957 | locus YJL092W, strain hpr5, stronger effect = lower value 0.918 | locus YJL115W, strain asf1, stronger effect = lower value 0.926 | locus YJL129C, strain trk1, stronger effect = lower value 0.899 | locus YJL154C, strain vps35, stronger effect = lower value 0.968 | locus YJL166W, strain qcr8, stronger effect = lower value 0.925 | locus YJL187C, strain SWE1, stronger effect = lower value 0.962
0.135 (active) and 0.992 (inactive): locus YHR030C, strain SLT2, stronger effect = lower value
0.415 (active) and 0.996 (inactive): locus YJL095W, strain BCK1, stronger effect = lower value
active: locus YAL013W, strain DEP1, stronger effect = lower value 0.807 | locus YAL021C, strain ccr4, stronger effect = lower value 0.871 | locus YAL026C, strain drs2, stronger effect = lower value 0.107 | locus YBR009C, strain hhf1, stronger effect = lower value 0.879 | locus YBR231C, strain swc5, stronger effect = lower value 0.866 | locus YBR279W, strain paf1, stronger effect = lower value 0.931 | locus YCL029C, strain bik1, stronger effect = lower value 0.857 | locus YCL061C, strain MRC1, stronger effect = lower value 0.875 | locus YCL069W, strain vba3, stronger effect = lower value 0.139 | locus YDL035C, strain GPR1, stronger effect = lower value 0.772 | locus YDL074C, strain BRE1, stronger effect = lower value 0.5 | locus YDL134C, strain PPH21, stronger effect = lower value 0.137 | locus YDL192W, strain arf1, stronger effect = lower value 0.54 | locus YDR069C, strain doa4, stronger effect = lower value 0.898 | locus YDR137W, strain rgp1, stronger effect = lower value 0.769 | locus YDR162C, strain NBP2, stronger effect = lower value 0.44 | locus YDR195W, strain ref2 1.29 [resistant] | locus YDR318W, strain mcm21, stronger effect = lower value 0.0958 | locus YDR334W, strain swr1, stronger effect = lower value 0.851 | locus YDR335W, strain msn5, stronger effect = lower value 0.277 | locus YDR388W, stronger effect = lower value 0.53 | locus YDR392W, strain spt3, stronger effect = lower value 0.108 | locus YDR502C, strain sam2, stronger effect = lower value 0.657 | locus YEL003W, strain gim4, stronger effect = lower value 0.888 | locus YEL037C, strain rad23, stronger effect = lower value 0.853 | locus YEL061C, strain CIN8 (second series), stronger effect = lower value 0.446 | locus YEL061C, strain CIN8, stronger effect = lower value 0.675 | locus YER016W, strain bim1, stronger effect = lower value 0.9 | locus YER110C, stronger effect = lower value 0.275 | locus YER155C, strain BEM2 (second series), stronger effect = lower value 0.146 | locus YER155C, strain BEM2, stronger effect = lower value 0.258 | locus YER167W, strain BCK2, stronger effect = lower value 0.277 | locus YFR010W, strain ubp6, stronger effect = lower value 0.815 | locus YGL086W, strain mad1, stronger effect = lower value 0.157 | locus YGL173C, strain kem1, stronger effect = lower value 0.845 | locus YGL240W, strain doc1, stronger effect = lower value 0.85 | locus YGL248W, strain PDE1, stronger effect = lower value 0.0961 | locus YGL253W, strain hxk2, stronger effect = lower value 0.252 | locus YGR078C, strain PAC10, stronger effect = lower value 0.187 | locus YGR135W, strain pre9, stronger effect = lower value 0.42 | locus YGR229C, strain SMI1, stronger effect = lower value 0.428 | locus YGR252W, strain gcn5, stronger effect = lower value 0.402 | locus YHR013C, strain ard1, stronger effect = lower value 0.707 | locus YHR027C, strain rpn1, stronger effect = lower value 0.901 | locus YHR079C, strain IRE1 (second series), stronger effect = lower value 0.854 | locus YHR094C, strain hxt1, stronger effect = lower value 0.0833 | locus YHR129C, strain ARP1, stronger effect = lower value 0.413 | locus YHR142W, strain chs7, stronger effect = lower value 0.155 | locus YHR200W, strain rpn10, stronger effect = lower value 0.838 | locus YIL066C, strain RNR3, stronger effect = lower value 0.134 | locus YIL073C, strain SPO22, stronger effect = lower value 0.281 | locus YIR030C, strain dcg1, stronger effect = lower value 0.486 | locus YJL095W, strain BCK1 (second series), stronger effect = lower value 0.734 | locus YJL134W, strain LCB3, stronger effect = lower value 0.533 | locus YJL164C, strain tpk1, stronger effect = lower value 0.883 | locus YJL168C, strain set2, stronger effect = lower value 0.468 | locus YJL187C, strain SWE1 (second series), stronger effect = lower value 0.84 | locus YJR043C, strain POL32, stronger effect = lower value 0.636
